40 compounds from PubChem BioAssay (Tox21) can be followed below.

Records with an inconclusive call do not appear. The source made the active and inactive calls. Calls come from the whole dose curve; as a rule, active = well fitted curve in the direction sought with a large enough effect in the repeat runs; inconclusive = weak or mixed curves; inactive = no such curve, though single readings can be large; an effect the other way counts as inactive or inconclusive.
% is set by controls: 0 for no effect and ±100 for the full control effect; potency is the fitted concentration of half-maximal effect.

A short description of the first test: qHTS assay to identify small molecule antagonists of the estrogen related receptor (ERR) signaling pathway (AID 1224819; note: nearly all actives have a fitted effect of over 50% in size;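 for activity change, negative = inhibition: luminescence from an ERR-driven luciferase reporter measured with One-Glo reagent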). The note with it: ERR reporter cell line, luciferase inhibition; series mostly up to 46.1 µM; activity change, negative = inhibition: at the top concentration. The method in brief: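 qHTS in ERR cells, 2,000/well, 1536 format. Cpd (DMSO) added after 6 h settle, 18 h 37 C. One-Glo luminescence, 30 min RT.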
A general note: Quantitative high-throughput screening tests each substance at several concentrations.
Regarding `CCCN(CCc1ccccc1)C1CCc2c(O)cccc2C1` (stereo not given), the “activity change, negative = inhibition” value is -14.5% (inactive).
For `O=C(O)Cc1ccc(O)c(O)c1`, the “activity change, negative = inhibition” value was 7.97% (inactive).
With `S=C(S)OC1CC2CC1C1CCCC21` (stereo not given), the “activity change, negative = inhibition” value was 10% (inactive).
As for `[Li+]`, the “activity change, negative = inhibition” value is 9.45% (inactive).
Regarding `Nc1nc(N)c2nc(CNc3ccc(C(=O)NC(CCC(=O)O)C(=O)O)cc3)cnc2n1` (stereo not given), the Potency is 43.8 nM (active).
For `CN1CCc2ccccc2Cc2[nH]c3ccccc3c2CC1`, the “activity change, negative = inhibition” value was -8.98% (inactive).
Consider `NCC(O)C1CCCCCCC1` (stereo not given), for which the “activity change, negative = inhibition” value is 3.86% (inactive).
With `O=C(O)C1CCCN(CCC=C(c2ccccc2)c2ccccc2)C1` (stereo not given), the “activity change, negative = inhibition” value was 8.19% (inactive).
As for `CCCCC#Cc1nc(NC)c2ncn([C@@H]3O[C@H](CO)[C@@H](O)C3O)c2n1` (stereo not given in full), the “activity change, negative = inhibition” value was -10.9% (inactive).
Regarding `N[C@@H](CS(=O)O)C(=O)O`, the “activity change, negative = inhibition” value is 1.94% (inactive).
Regarding `O=C1NC(=O)C(c2ccccc2[N+](=O)[O-])=C1Nc1ccc(O)c(Cl)c1`, the “activity change, negative = inhibition” value is 4.26% (inactive).
For `Nc1ncnc2c1nc(Br)n2C1OC2COP(=O)(O)O[C@@H]2C1O` (stereo not given in full), the “activity change, negative = inhibition” value is 6.46% (inactive).
On to `COc1ccccc1CNCCCCCCNCCCCCCCCNCCCCCCNCc1ccccc1OC`, for which the “activity change, negative = inhibition” value is 8.86% (inactive).
On the same count and under the same terms, the same measure for `O=c1c(O)c(-c2cc(O)c(O)c(O)c2)oc2cc(O)cc(O)c12`: -8.1% (inactive); for `Cc1cc2c(cc1Cl)N(C(=O)Nc1ccnc3ccccc13)CC2`: -25.1% (inactive); for `Cc1cn([C@H]2CC(N=[N+]=[N-])[C@@H](CO)O2)c(=O)[nH]c1=O` (stereo not given in full): -0.2% (inactive).
On the same count and under the same terms, the same measure for `CN1[C@@H](CC(=O)c2ccccc2)CCC[C@H]1C[C@H](O)c1ccccc1`: 9.39% (inactive); for `NCC1OC(OC2C(O)[C@@H](OC3C(O)C(N)CC(N)C3OC3OC(CO)C(O)C(O)C3N)O[C@@H]2CO)C(N)C(O)C1O` (stereo not given in full): 4.56% (inactive).
For the compound `O=C(O)C1CCCNC1` (stereo not given), the “activity change, negative = inhibition” value was 11% (inactive).
Take `O=C(Nc1ccc2[nH]ncc2c1)C1CCC1`: the “activity change, negative = inhibition” value is 230% (inactive).
On to `CCCCOc1cc(CC2CNC(=O)N2)ccc1OC` (stereo not given), for which the “activity change, negative = inhibition” value was 2.61% (inactive).
In the case of `O=Nc1c(-c2c(O)[nH]c3cc(Br)ccc23)[nH]c2ccccc12`, the “activity change, negative = inhibition” value is -76.2% (inactive).
As to `CNCCC=C1c2ccccc2CCc2ccccc21`, the “activity change, negative = inhibition” value was 9.5% (inactive).
Regarding `CC(C)C[C@H](NC(=O)[C@H](O)[C@H](N)Cc1ccccc1)C(=O)O`, the “activity change, negative = inhibition” value is 0.69% (inactive).
Consider `CCNC(=O)[C@H]1O[C@@H](n2cnc3c(N)nc(NCCc4ccc(CCC(=O)O)cc4)nc32)[C@H](O)C1O` (stereo not given in full), for which the “activity change, negative = inhibition” value is -2.14% (inactive).
Turning to `O=C1Cc2c([nH]c3ccc(Br)cc23)-c2ccccc2N1`, the “activity change, negative = inhibition” value was 112% (inactive).
For `Cc1nc(N=Nc2ccc(C(=O)O)cc2)c(COP(=O)(O)O)c(C=O)c1O`, the “activity change, negative = inhibition” value is -3.2% (inactive).
On to `O=c1ccn([C@@H]2O[C@H](COP(=O)(O)OP(=O)(O)O)[C@@H](O)[C@H]2O)c(=O)[nH]1`, for which the “activity change, negative = inhibition” value was 0.273% (inactive).
Turning to `O=C(N[C@@H](Cc1ccccc1)C(=O)CCl)OCc1ccccc1`, the Potency was 21100 nM (active).
For `NC(=O)c1ccc2[nH]ccc2c1`, the “activity change, negative = inhibition” value was 3.93% (inactive).
For `CCCCCCCCCCCCCCCCCC(=O)OC(CC(=O)O)C[N+](C)(C)C` (stereo not given), the “activity change, negative = inhibition” value is -8.32% (inactive).
Turning to `CS(=O)(=O)c1cccc(CNc2nc(Nc3ccc4c(c3)CCC(=O)N4)ncc2C(F)(F)F)c1`, the “activity change, negative = inhibition” value is -23.5% (inactive).
On the same count and under the same terms, for `O=[N+]([O-])c1cccc2cn[nH]c12` the value was 17% (inactive).
With `CN=C(N)NCCC[C@H](N)C(=O)O`, the “activity change, negative = inhibition” value was -6.46% (inactive).
As for `NCCC1CCCC(CCN)N1` (stereo not given), the “activity change, negative = inhibition” value was 7.98% (inactive).
Regarding `CC(O)C(O)[C@H]1CNc2nc(N)[nH]c(=O)c2N1` (stereo not given in full), the “activity change, negative = inhibition” value was 5.46% (inactive).
For the compound `CCCCCC[C@@H]([C@@H](C)O)n1cnc2c(N)ncnc21`, the “activity change, negative = inhibition” value was -13.3% (inactive).
With `NC(=O)CC[C@H](N)C(=O)O`, the “activity change, negative = inhibition” value was 8.9% (inactive).
As for `NC(=O)C(=O)O`, the “activity change, negative = inhibition” value is 9.81% (inactive).
Turning to `CCC(=O)N1CCN(C(=O)c2ccccc2)CC1`, the “activity change, negative = inhibition” value is 2.87% (inactive).

A further test can be described thus: qHTS assay to identify small molecule agonists of the estrogen related receptor (ERR) signaling pathway (AID 1224820). The note with it: ERR reporter cell line, luciferase agonist mode; series mostly up to 46.1 µM; activation: at the top concentration. The method in brief:
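An ERR cell line provided by NTP was seeded at 2,000 cells per well and allowed to settle for 6 h before compounds in DMSO were added. After 18 h at 37 C, luciferase activity was measured by One-Glo luminescence.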
Consider `CCCN(CCc1ccccc1)C1CCc2c(O)cccc2C1` (stereo not given), for which the “activation” value is -18.5% (inactive).
For the compound `O=C(O)Cc1ccc(O)c(O)c1`, the “activation” value is 9.24% (inactive).
Still for that read-out and setting: the same measure for `S=C(S)OC1CC2CC1C1CCCC21` (stereo not given): 13.4% (inactive).
For the compound `[Li+]`, the “activation” value is 11.6% (inactive).
In the case of `Nc1nc(N)c2nc(CNc3ccc(C(=O)NC(CCC(=O)O)C(=O)O)cc3)cnc2n1` (stereo not given), the “activation” value was -91.1% (inactive).
Still for that read-out and setting: for `CN1CCc2ccccc2Cc2[nH]c3ccccc3c2CC1` the value was -9.51% (inactive); for `NCC(O)C1CCCCCCC1` (stereo not given), 1.68% (inactive); for `O=C(O)C1CCCN(CCC=C(c2ccccc2)c2ccccc2)C1` (stereo not given), 11.7% (inactive).
For `CCCCC#Cc1nc(NC)c2ncn([C@@H]3O[C@H](CO)[C@@H](O)C3O)c2n1` (stereo not given in full), the “activation” value is -10.6% (inactive).
For `N[C@@H](CS(=O)O)C(=O)O`, the “activation” value is 2.99% (inactive).
For `O=C1NC(=O)C(c2ccccc2[N+](=O)[O-])=C1Nc1ccc(O)c(Cl)c1`, the “activation” value was 4.49% (inactive).
`Nc1ncnc2c1nc(Br)n2C1OC2COP(=O)(O)O[C@@H]2C1O` (stereo not given in full): the “activation” value was 8% (inactive).
On the same count and under the same terms, the same measure for `COc1ccccc1CNCCCCCCNCCCCCCCCNCCCCCCNCc1ccccc1OC`: 9.61% (inactive); for `O=c1c(O)c(-c2cc(O)c(O)c(O)c2)oc2cc(O)cc(O)c12`: -11.8% (inactive).
`Cc1cc2c(cc1Cl)N(C(=O)Nc1ccnc3ccccc13)CC2`: the “activation” value was -25.6% (inactive).
For the compound `Cc1cn([C@H]2CC(N=[N+]=[N-])[C@@H](CO)O2)c(=O)[nH]c1=O` (stereo not given in full), the “activation” value is -0.236% (inactive).
In the case of `CN1[C@@H](CC(=O)c2ccccc2)CCC[C@H]1C[C@H](O)c1ccccc1`, the “activation” value was 11.8% (inactive).
The same measure, in the same setting: the same measure for `NCC1OC(OC2C(O)[C@@H](OC3C(O)C(N)CC(N)C3OC3OC(CO)C(O)C(O)C3N)O[C@@H]2CO)C(N)C(O)C1O` (stereo not given in full): 3.44% (inactive); for `O=C(O)C1CCCNC1` (stereo not given): 14.3% (inactive).
In the case of `O=C(Nc1ccc2[nH]ncc2c1)C1CCC1`, the Potency was 12800 nM (active).
Turning to `CCCCOc1cc(CC2CNC(=O)N2)ccc1OC` (stereo not given), the “activation” value is 4.58% (inactive).
Turning to `O=Nc1c(-c2c(O)[nH]c3cc(Br)ccc23)[nH]c2ccccc12`, the Potency was 1680 nM (active).
For `CNCCC=C1c2ccccc2CCc2ccccc21`, the “activation” value is 11.5% (inactive).
`CC(C)C[C@H](NC(=O)[C@H](O)[C@H](N)Cc1ccccc1)C(=O)O`: the “activation” value is 0.815% (inactive).
As for `CCNC(=O)[C@H]1O[C@@H](n2cnc3c(N)nc(NCCc4ccc(CCC(=O)O)cc4)nc32)[C@H](O)C1O` (stereo not given in full), the “activation” value was -3.66% (inactive).
With `O=C1Cc2c([nH]c3ccc(Br)cc23)-c2ccccc2N1`, the Potency is 2980 nM (active).
For `Cc1nc(N=Nc2ccc(C(=O)O)cc2)c(COP(=O)(O)O)c(C=O)c1O`, the “activation” value was 1.55% (inactive).
As to `O=c1ccn([C@@H]2O[C@H](COP(=O)(O)OP(=O)(O)O)[C@@H](O)[C@H]2O)c(=O)[nH]1`, the “activation” value was -14.2% (inactive).
For `O=C(N[C@@H](Cc1ccccc1)C(=O)CCl)OCc1ccccc1`, the “activation” value was -102% (inactive).
For `NC(=O)c1ccc2[nH]ccc2c1`, the “activation” value was 6.1% (inactive).
With `CCCCCCCCCCCCCCCCCC(=O)OC(CC(=O)O)C[N+](C)(C)C` (stereo not given), the “activation” value is -8.6% (inactive).
Regarding `CS(=O)(=O)c1cccc(CNc2nc(Nc3ccc4c(c3)CCC(=O)N4)ncc2C(F)(F)F)c1`, the “activation” value was -23.5% (inactive).
Same read-out and setting: the same measure for `O=[N+]([O-])c1cccc2cn[nH]c12`: 19.5% (inactive); for `CN=C(N)NCCC[C@H](N)C(=O)O`: -8.91% (inactive).
Take `NCCC1CCCC(CCN)N1` (stereo not given): the “activation” value was 11.1% (inactive).
With `CC(O)C(O)[C@H]1CNc2nc(N)[nH]c(=O)c2N1` (stereo not given in full), the “activation” value was 6.27% (inactive).
Take `CCCCCC[C@@H]([C@@H](C)O)n1cnc2c(N)ncnc21`: the “activation” value is -19.5% (inactive).
Turning to `NC(=O)CC[C@H](N)C(=O)O`, the “activation” value is 9.04% (inactive).
On to `NC(=O)C(=O)O`, for which the “activation” value was 14.4% (inactive).
Turning to `CCC(=O)N1CCN(C(=O)c2ccccc2)CC1`, the “activation” value is 3.02% (inactive).
